Data on 15 compounds can be found in PubChem BioAssay.

Experiment [1] is described as follows: small molecules captured by biotinylated probe aFSTL3 – biochemical, small-molecule microarray, fluorescence 635/667, stem cell growth factor project, primary screen (AID 1064).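 Note: measures binding of the biotinylated anti-FSTL3 antibody to printed compounds.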 Particulars: higher = more signal.
Experiment [2] in a line: binders from COS7 lysate, DM2A8 probe, primary screen, torsin A project, cell lysate, small-molecule microarray, fluorescence 635/667 (AID 1065). The settings on record: higher = more signal, COS7 lysate expressing mutant human TOR1A.
Experiment [3] in a line: small molecules captured by biotinylated probe aFGF2 – biochemical, small-molecule microarray, fluorescence 635/667, stem cell growth factor project, primary screen (AID 1067).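 Note: measures binding of biotinylated aFGF2 protein to printed compounds on slides; z-score merges feature fluorescence and signal-to-noise across triplicate slides.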 The settings on record: higher = more signal.
A short description of experiment [4]: small molecules captured by biotinylated probe aFGF10 – biochemical, small-molecule microarray, fluorescence 635/667, stem cell growth factor project, primary screen (AID 1071).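 Note: score merges 667 nm spot intensity and signal to noise from triplicate slides.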 Particulars: higher = more signal.
The target in experiment [5] is Neurogenic locus notch homolog protein 2 (Homo sapiens) (UniProt Q04721). In words: small molecules binding Notch2 protein – biochemical, small-molecule microarray, 635 nm fluorescence, stem cell growth factors, primary screen (AID 1073). The settings on record: higher = more signal.
In experiment [6] the target is Pro-neuregulin-1, membrane-bound isoform (Homo sapiens) (UniProt Q02297). In words: small molecules binding neuregulin-1 protein – biochemical, small-molecule microarray, fluorescence 635/667, psychiatric disease protein project, primary screen (AID 1075).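 Note: score combines 667 nm spot fluorescence with signal to noise.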 Particulars: NRG1 binding, 635 nm fluorescence, higher = more signal.
For experiment [7], the system named is Neuregulin-1 EGF-like domain. In words: small molecules binding NRG1 EGF domain – biochemical, small-molecule microarray, 635 nm fluorescence, primary screen (AID 1081).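 Note: binding of the protein to compounds printed on small-molecule microarray slides.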 The settings on record: higher = more signal.
A short description of experiment [8]: FRG1 expression reporter modulators in myotubes – cell-based, C2C12 myotubes, firefly/Renilla luciferase, luminescence, FRG1 inhibition for FSHD, primary screen (AID 1084). The settings on record: FRG1 promoter luciferase, higher = more signal, called active from +8 up or from −8 down.
The nature of experiment [9]: small molecules captured by biotinylated probe aFST – biochemical, small-molecule microarray, fluorescence 635/667, stem cell growth factor project, primary screen (AID 1086).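 Note: score merges 667 nm fluorescence with signal-to-noise of each printed compound spot.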 The settings on record: higher = more signal.
Experiment [10] can be described thus: binders of probe aHhip on microarray, primary screen, stem cell growth factor project, biochemical, small-molecule microarray, fluorescence 635/667 (AID 1087).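 Note: score merges spot fluorescence at 667nm with spot signal to noise ratio.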 The settings on record: higher = more signal.

Calls of active or inactive are those of the source.

Neurogenic locus notch homolog protein 2 (Homo sapiens), sequence (Q04721 whole entry, looked up, canonical isoform): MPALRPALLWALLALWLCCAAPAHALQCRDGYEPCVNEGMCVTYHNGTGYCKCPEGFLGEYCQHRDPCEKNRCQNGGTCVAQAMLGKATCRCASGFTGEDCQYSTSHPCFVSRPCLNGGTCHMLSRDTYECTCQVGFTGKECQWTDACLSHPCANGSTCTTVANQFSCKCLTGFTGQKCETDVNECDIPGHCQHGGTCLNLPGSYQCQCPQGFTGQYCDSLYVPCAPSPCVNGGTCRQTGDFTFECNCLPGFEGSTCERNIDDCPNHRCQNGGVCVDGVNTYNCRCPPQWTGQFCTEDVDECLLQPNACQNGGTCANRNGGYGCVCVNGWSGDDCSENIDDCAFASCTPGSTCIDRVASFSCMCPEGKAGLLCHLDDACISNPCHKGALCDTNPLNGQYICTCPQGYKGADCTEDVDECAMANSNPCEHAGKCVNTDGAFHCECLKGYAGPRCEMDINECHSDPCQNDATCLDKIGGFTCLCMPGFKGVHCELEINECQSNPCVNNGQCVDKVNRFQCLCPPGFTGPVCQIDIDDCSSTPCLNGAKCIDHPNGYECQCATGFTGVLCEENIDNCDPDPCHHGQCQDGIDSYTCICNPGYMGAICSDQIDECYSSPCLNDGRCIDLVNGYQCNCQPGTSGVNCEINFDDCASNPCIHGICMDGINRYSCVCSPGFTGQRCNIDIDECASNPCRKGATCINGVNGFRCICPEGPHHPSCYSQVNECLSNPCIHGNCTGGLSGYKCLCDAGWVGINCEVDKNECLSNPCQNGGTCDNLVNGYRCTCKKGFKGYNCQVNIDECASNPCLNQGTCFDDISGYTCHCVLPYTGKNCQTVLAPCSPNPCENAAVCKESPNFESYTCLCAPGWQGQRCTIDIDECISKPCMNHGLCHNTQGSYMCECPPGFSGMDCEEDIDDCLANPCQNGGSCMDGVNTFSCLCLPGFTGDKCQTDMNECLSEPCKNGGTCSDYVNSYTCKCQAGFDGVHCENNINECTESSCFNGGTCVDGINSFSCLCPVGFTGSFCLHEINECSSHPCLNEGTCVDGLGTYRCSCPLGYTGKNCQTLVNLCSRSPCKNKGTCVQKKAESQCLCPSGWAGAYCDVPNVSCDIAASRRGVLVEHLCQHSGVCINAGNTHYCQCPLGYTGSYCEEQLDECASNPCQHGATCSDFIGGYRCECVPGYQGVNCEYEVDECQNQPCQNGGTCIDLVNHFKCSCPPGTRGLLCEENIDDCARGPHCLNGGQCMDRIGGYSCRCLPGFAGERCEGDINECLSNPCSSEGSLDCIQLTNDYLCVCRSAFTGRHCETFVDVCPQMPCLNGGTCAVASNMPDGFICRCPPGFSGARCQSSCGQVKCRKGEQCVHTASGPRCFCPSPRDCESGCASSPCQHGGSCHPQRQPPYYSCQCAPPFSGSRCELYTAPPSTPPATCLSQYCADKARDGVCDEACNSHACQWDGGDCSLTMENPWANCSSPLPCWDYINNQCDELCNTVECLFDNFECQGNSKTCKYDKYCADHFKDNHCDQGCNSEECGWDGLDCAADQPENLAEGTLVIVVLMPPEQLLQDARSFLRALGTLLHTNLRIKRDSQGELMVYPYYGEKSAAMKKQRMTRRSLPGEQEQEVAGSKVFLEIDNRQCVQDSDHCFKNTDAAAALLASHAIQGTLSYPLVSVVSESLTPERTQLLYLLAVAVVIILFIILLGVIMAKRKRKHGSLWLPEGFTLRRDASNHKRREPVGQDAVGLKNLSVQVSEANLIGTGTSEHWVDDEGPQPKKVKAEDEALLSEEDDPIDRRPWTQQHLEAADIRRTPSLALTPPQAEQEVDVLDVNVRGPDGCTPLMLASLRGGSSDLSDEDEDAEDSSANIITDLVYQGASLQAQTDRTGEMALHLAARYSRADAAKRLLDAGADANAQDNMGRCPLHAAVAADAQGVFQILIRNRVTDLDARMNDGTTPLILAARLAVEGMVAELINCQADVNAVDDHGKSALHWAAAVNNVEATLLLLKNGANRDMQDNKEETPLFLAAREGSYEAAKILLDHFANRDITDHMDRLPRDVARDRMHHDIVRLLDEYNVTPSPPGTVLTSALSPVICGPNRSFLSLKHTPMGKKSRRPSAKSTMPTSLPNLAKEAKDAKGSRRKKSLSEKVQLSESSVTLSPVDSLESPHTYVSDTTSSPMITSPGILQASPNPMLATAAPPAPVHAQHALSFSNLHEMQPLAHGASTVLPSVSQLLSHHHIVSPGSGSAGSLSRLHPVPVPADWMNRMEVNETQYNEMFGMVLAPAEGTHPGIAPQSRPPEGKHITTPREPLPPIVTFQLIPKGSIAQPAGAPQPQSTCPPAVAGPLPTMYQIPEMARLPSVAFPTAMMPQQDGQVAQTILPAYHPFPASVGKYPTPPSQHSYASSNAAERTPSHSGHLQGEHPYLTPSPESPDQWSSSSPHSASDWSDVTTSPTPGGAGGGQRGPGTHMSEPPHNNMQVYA
Pro-neuregulin-1, membrane-bound isoform (Homo sapiens), sequence (Q02297 whole entry, looked up, the tested form may be a part, canonical isoform): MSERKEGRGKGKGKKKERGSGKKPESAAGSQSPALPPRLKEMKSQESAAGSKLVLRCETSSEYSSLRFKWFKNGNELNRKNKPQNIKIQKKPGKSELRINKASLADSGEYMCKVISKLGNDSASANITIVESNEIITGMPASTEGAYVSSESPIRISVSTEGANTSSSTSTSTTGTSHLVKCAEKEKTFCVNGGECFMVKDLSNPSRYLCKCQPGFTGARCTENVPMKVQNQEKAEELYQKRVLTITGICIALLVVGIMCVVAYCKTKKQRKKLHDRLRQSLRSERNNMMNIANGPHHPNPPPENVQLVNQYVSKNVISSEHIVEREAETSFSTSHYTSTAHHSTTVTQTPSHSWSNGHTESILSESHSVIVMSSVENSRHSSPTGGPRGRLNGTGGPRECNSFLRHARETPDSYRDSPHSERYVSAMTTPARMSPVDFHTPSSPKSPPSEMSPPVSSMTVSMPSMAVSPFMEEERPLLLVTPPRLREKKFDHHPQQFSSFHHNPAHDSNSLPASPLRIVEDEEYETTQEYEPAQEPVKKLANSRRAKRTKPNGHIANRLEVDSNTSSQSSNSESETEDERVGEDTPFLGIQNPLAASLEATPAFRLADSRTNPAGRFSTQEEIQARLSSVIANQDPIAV

With `C=CCNC(=O)[C@@H]1[C@H]2C(=O)O[C@H](c3ccccc3)[C@H](c3ccccc3)N2[C@H](c2ccc(OCCO)cc2)[C@@]12C(=O)N(C(=O)OCCOC)c1ccc(C#Cc3ccc(OC)cc3)cc12`, the composite z-score in [1] is -0.412; in experiment [2], 0.1; in experiment [3] it was -0.126; in experiment [4] it was 0.0179; in experiment [5], 0.801; in experiment [6], 1.1. For the same compound, the composite z-score in experiment [7] is 1.07; in experiment [9] it was 0.267; in experiment [10] it was -0.0955. The z-score in experiment [8] was -0.309 (inactive).

`C#CCN(Cc1ccccc1Br)[C@H](/C=C/c1ccccc1)[C@@H](O)Cc1ccccc1`: the composite z-score in [1] was 1.6; in experiment [2], -0.145; in experiment [3] it was -0.164; in experiment [4] it was -0.738; in experiment [5], -1.09; in experiment [6], -0.316. For the same compound, the composite z-score in [7] is -0.289; in experiment [9], -0.722; in experiment [10], 0.0373. For the same compound, in experiment [8], the z-score is -2.05 (inactive).

With `C=C(/C(=C/C[C@H](OC(=O)c1ccncc1)c1ccc(CO)o1)c1cnc2ccccc2c1)C(C)C`, the composite z-score was -0.418 in experiment [1]; 0.0906 in [2]; -0.0325 in experiment [3]; 1.21 in experiment [4]; 1.44 in experiment [5]; 0.519 in experiment [6]. The composite z-score in [7] worked out at 1.17; in [9] it was 0.106; in experiment [10], 0.0373. Moreover, in [8], the z-score was 0.368 (inactive).

Turning to `CC(CO)N1C(=O)[C@]2(C)C3C(=O)OCCC/C=C\[C@H]3OC23C=CCN(c2ccc(Cl)cc2)C(=O)[C@@H]13` (stereo not given in full), the composite z-score was -0.167 in experiment [1]; -0.258 in [2]; -0.19 in [3]; 0.0755 in experiment [4]; -0.27 in [5]; -0.639 in experiment [6]. Besides, the results for the composite z-score in [7], in experiment [9] and in experiment [10] were 1.25, -0.456 and -0.266, respectively. Also, the z-score in experiment [8] was -0.906 (inactive).

Turning to `CCOC(=O)C[C@H]1[C@H](OC(=O)c2ccc(C(=O)c3ccccc3)cc2)[C@@H](NC(=O)c2ccc(-c3ccccc3)cc2)c2cc(OCCCO)ccc2N1C(=O)Cc1ccc(OC)cc1`, the composite z-score was -0.258 in experiment [1]; -0.0676 in [2]; -0.0364 in [3]; 0.034 in [4]; 0.618 in [5]; 0.486 in experiment [6]. Further, the composite z-score in [7] was -0.228; in experiment [9], 0.765; in experiment [10], 0.0976. Moreover, the z-score in experiment [8] is -0.111 (inactive).

For the compound `O=C(C1N=C(c2ccc(OCCCO)cc2)N(c2ccccc2)O1)N1CCCCC1` (stereo not given), the composite z-score in experiment [1] came to 0.819; in [2] it was 1.49; in [3], 0.182; in experiment [4], 0.938; in [5], 1.05; in experiment [6], 1.99. The composite z-score in [7] was 1.36; in [9], 1.13; in experiment [10], -0.0952. In addition, the z-score in [8] is 2.39 (inactive).

Turning to `C[C@@H]1NC(=O)[C@@H](Cc2ccccc2)NC(=O)[C@@]23C(=O)N[C@@H](Cc4ccccc4)C2[C@H](C)[C@@]2(C)O[C@H]2C3/C=C/C/C=C\CNC1=O` (stereo not given in full), the composite z-score is -0.285 in experiment [1]; 1.13 in experiment [2]; -0.149 in experiment [3]; -0.211 in experiment [4]; -0.787 in [5]; -0.235 in [6]. Further, the composite z-score in experiment [7] was 0.305; in [9] it was -0.263; in [10], -0.249. In addition, the z-score in [8] is -0.323 (inactive).

For the compound `CC#CCO[Si](C#Cc1ccccc1)(C(C)C)C(C)C`, the composite z-score in experiment [1] was 0.393; in experiment [2], -0.688; in [3], -0.187; in experiment [4] it was -0.279; in experiment [5] it was 1.34; in experiment [6], -0.878. Moreover, the composite z-score was -0.665 in [7], -0.217 in experiment [9] and -0.134 in experiment [10]. The z-score in [8] is 0.289 (inactive).

Take `CCCC[C@@H]1C[C@H]1[C@@H](NC(=O)c1cccs1)c1ccccc1C(F)(F)F`: the composite z-score came out at 0.015 in experiment [1]; 0.871 in [2]; 0.326 in experiment [3]; 0.256 in experiment [4]; 0.803 in [5]; 1.8 in experiment [6]. In addition, the composite z-score in [7] is 1.1; in experiment [9], -0.517; in experiment [10], -0.115. The z-score in [8] was -0.0362 (inactive).

For `CS(=O)(=O)CCOC(=O)C1=CC(CCCO)=CC(c2ccc(CN3CCCC3)cc2)N(Cc2sc3ccccc3c2Cl)C=C1C(=O)OCCS(C)(=O)=O` (stereo not given), the composite z-score in experiment [1] turned out to be 0.0681; in experiment [2], 2.14; in experiment [3], 0.198; in experiment [4], 1.3; in experiment [5] it was 1.62; in experiment [6], 2.16. Further, the composite z-score was 1.22 in [7], 0.888 in experiment [9] and 0.0053 in [10]. For the same compound, in [8], the z-score is 0.168 (inactive).

Turning to `C=CC[C@@H](OC(=O)Nc1ccc(OC)cc1)c1ccc(O)c(F)c1`, the composite z-score in experiment [1] is 0.93; in experiment [2], 0.141; in [3] it was -0.141; in [4], -0.97; in experiment [5], -1.43; in experiment [6], 0.952. Further, the results for the composite z-score in experiment [7], in experiment [9] and in experiment [10] were 1.13, -0.535 and -0.216, respectively. Further, in experiment [8], the z-score was 6.36 (inactive).

With `CC[C@@H]1C=C(C(=O)O)[C@H](c2ccc(C#N)cc2)N1S(=O)(=O)c1ccc(C)cc1`, the composite z-score was 0.6 in experiment [1]; 2.35 in experiment [2]; 0.0865 in experiment [3]; 1.09 in experiment [4]; 0.905 in experiment [5]; 1.25 in [6]. Further, the values for the composite z-score in experiment [7], in experiment [9] and in [10] were 1.3, 0.145 and -0.134, respectively. Further, the z-score in experiment [8] was 0.281 (inactive).

Take `CCCC1(C(=O)OC)C=C2C(=C(C)C(=O)C2C)CN1` (stereo not given): the composite z-score was 0.948 in experiment [1]; -0.313 in experiment [2]; -0.0296 in [3]; -0.0572 in experiment [4]; -0.326 in [5]; -0.74 in experiment [6]. Further, the composite z-score in experiment [7] was 0.188; in [9], 0.454; in [10], -0.0645. In experiment [8], the z-score is 3.02 (inactive).

With `CCOC(=O)C[C@H]1[C@H](OC(=O)c2ccc(C(=O)c3ccccc3)cc2)[C@@H](NC(=O)c2ccc3ccccc3n2)c2cc(OCCCO)ccc2N1C(=O)Cc1ccc(OC)cc1`, the composite z-score in experiment [1] is -0.379; in experiment [2], 0.123; in experiment [3], -0.0807; in experiment [4], 0.289; in experiment [5], 0.599; in [6], 0.252. For the same compound, the composite z-score in [7] was -0.261; in experiment [9] it was 0.121; in experiment [10], 0.0501. Besides, the z-score in [8] is 0.673 (inactive).

For `CCOC(=O)C[C@H]1[C@H](OC(=O)Cc2ccc3c(c2)OCO3)[C@@H](NC(=O)c2ccc3ccccc3n2)c2cc(OCCCO)ccc2N1C(=O)c1ccccc1`, the composite z-score in experiment [1] was -0.0059; in experiment [2], 0.111; in experiment [3] it was 0.051; in experiment [4], 0.202; in experiment [5] it was 0.64; in [6], 0.405. Also, the composite z-score in experiment [7] is -0.111; in [9] it was 0.23; in experiment [10], -0.069. The z-score in experiment [8] was 1.15 (inactive).
